Bioassay records from PubChem.
The list is not random: actives were taken first. Their share in the collection is about 3.8%.
GDH-TPI inh: counter-screen for M. tuberculosis FBA inhibitors: GDH-TPI coupled enzymes; GDH-TPI coupled enzyme counterscreen, NADH absorbance; inhibition, % at 4.8 µM; actives 1.2% (n = 360,000); in the data active means inhibition above about 30%;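 further: 0% = DMSO wells and 100% = wells lacking the enzyme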
Mtb hypoxia inh: reduces hypoxia-regulated biosensor signal in M. tuberculosis. AID 1159583. actives 0.1% (n = 300,000). fluorescence inhibition, % (no concentration beside the values). M. tuberculosis hypoxia-regulated fluorescent reporter, fluorescence; in the data active means fluorescence inhibition mostly above about 23%, no sharp cut-off; inactive means mostly below about 17%
Yp Topo-I inh: inhibitors of Yersinia pestis topoisomerase I | activity, % at 10 µM | actives 0.064% (n = 360,000) | AID 504884 | Y. pestis Topo-I cleavage product accumulation, plate reader; in the data active means activity above about 50%, passing the limit was not always enough
PrP 5UTR inh: inhibition of PrP 5' UTR reporter expression. actives 0.35% (n = 340,000). inhibition, % (no concentration beside the values). AID 488862. cell-based PrP 5' UTR mRNA reporter, plate reader; in the data active means inhibition above about 52%; further: 0 = median of the neutral control wells
FBA Mtb inh: inhibitors of M. tuberculosis fructose-bisphosphate aldolase; purified M. tuberculosis FBA, fluorescence read-out; actives 2.3% (n = 360,000); inhibition, % at 1 µM; P9WQA3; in the data active means inhibition above about 27%;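 further: 0% = vehicle and 100% = reference inhibitor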
Target sequence (P9WQA3 whole entry, looked up): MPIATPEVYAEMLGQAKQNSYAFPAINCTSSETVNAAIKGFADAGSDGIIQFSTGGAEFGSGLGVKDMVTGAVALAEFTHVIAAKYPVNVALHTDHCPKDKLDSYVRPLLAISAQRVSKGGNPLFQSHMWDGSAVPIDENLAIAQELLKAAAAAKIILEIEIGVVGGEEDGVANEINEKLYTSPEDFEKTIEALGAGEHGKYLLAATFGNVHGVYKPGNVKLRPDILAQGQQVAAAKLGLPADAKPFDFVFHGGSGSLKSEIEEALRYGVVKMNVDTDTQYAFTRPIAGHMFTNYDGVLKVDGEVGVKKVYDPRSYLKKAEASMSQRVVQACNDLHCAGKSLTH
PrPC TRFRET: inhibitors of human cell surface prion protein PrPC; TR-FRET read-out; inhibition, % at 13.8 µM; actives 0.43% (n = 370,000); in the data active means inhibition above about 24%; further: 0% = median of the test wells and 100% = reference compound wells
Starred values were filed as active, the others as inactive; . = no result given; + = active, no number.

SMILES	GDH-TPI inh	Mtb hypoxia inh	Yp Topo-I inh	PrP 5UTR inh	FBA Mtb inh	PrPC TRFRET
Cc1ccccc1N=CC1=C(O)c2ccccc2C1=O	46*	2	-5	-49	-4	-5
N#Cc1ccc(-c2csc(NC(=O)/C=C/c3cccs3)n2)cc1	12	3	-8	5	1	11
COc1cccc(C=NNC(=O)CN2CC(c3ccccc3)CC2=O)c1OC (stereo unspecified)	.	-7	.	.	.	.
COCCNC(=O)c1c(N)n(/N=C/c2cccs2)c2nc3ccccc3nc12	17	.	-4	-13	-9	2
CC(=O)c1cccc(-c2ccnc3c2CC(C(=O)NCCc2ccccc2)O3)c1 (stereo unspecified)	2	.	10	.	-3	7
COC(=O)COc1ccc(C=NNC(=O)CN(c2ccccc2OC)S(=O)(=O)c2ccccc2)cc1	.	13	.	.	.	.
COc1ccc(/C=N/NS(=O)(=O)c2ccc(C)cc2)cc1OC(=O)c1ccccc1	13	.	8	-21	128*	2
N#CC(=NNc1ccccc1F)C(=N)N1CCOCC1	.	9	.	.	.	.
Nc1nc2ccccc2n1N=Cc1ccc2c(c1)OCO2	.	11	.	.	.	.
COc1ccccc1NC(=O)C(=NOCc1ccc(C#N)cc1)C(C)=O	.	-6	.	.	.	.
COc1ccc2c(c1)/C(=C/c1cnc[nH]1)C(=O)N2	29	.	-8	-12	-3	9
CC[n+]1c(/C=C/N(C)c2ccccc2)oc2ccc(F)cc21	42*	-1	6	-22	-1	9
NS(=O)(=O)c1ccc(N2C(=O)C(=O)/C(=C(/O)c3ccccc3)C2c2ccc(Cl)cc2)cc1 (stereo unspecified)	39*	7	-1	-12	-3	4
O=C(c1ccc(N2CCN(C(=O)c3ccc(F)c(F)c3)CC2)cc1)c1cccc(F)c1	32*	-3	27	-3	-1	2
COc1ccc2c(CC(=O)NC(Cc3ccc(Cl)cc3)C(=O)O)cc(=O)oc2c1C (stereo unspecified)	10	9	0	-13	121*	-4
CC(=O)Nc1ccc(-c2nc3ccccc3c(=O)o2)cc1	4	3	-3	-18	0	-4
CCCCn1c(=O)[nH]c(=O)c2c1nc(-c1ccc(OCC)cc1)n2CC	3	5	4	-6	9	0
Cc1ccc(N2C(=O)c3ccccc3C2C(=O)c2ccc(O)cc2O)cc1 (stereo unspecified)	43*	-16	-11	-17	-5	1
Cc1cc(=O)oc2cc(NC(=O)c3c(Cl)cnn3C)ccc12	26	-1	-3	0	9	6
C/C=C(/C)C(=O)O[C@@H]1[C@H](OC(=O)C=C(C)C)c2c(ccc3ccc(=O)oc23)OC1(C)C	13	.	21	-5	3	3
Cc1ccc(/C(O)=C2/C(=O)C(=O)N(Cc3cccnc3)C2c2ccccn2)cc1 (stereo unspecified)	38*	4	-2	5	3	-3
CC(=NNC(=O)c1c([N+](=O)[O-])c(C)nn1C)c1ccc(NC(=O)C2CCCC2)cc1	.	1	.	.	.	.
Cc1cccc(C2CC(c3ccccc3)=NN2c2ccc(S(N)(=O)=O)cc2)c1 (stereo unspecified)	12	.	33	.	+	-1
CC(OC(=O)c1ccc(S(=O)(=O)N2CCCCC2)cc1)C(=O)Nc1ccc(C(N)=O)cc1 (stereo unspecified)	-3	4	2	-28	0	-5
C=CCn1c(-c2cccs2)nc2nc3ccccc3nc21	25	.	5	-30	+	-31
SMILES	GDH-TPI inh	Mtb hypoxia inh	Yp Topo-I inh	PrP 5UTR inh	FBA Mtb inh	PrPC TRFRET
C=CCn1c(=N)c(C(=O)NCCCOC)cc2c(=O)n3cc(C)ccc3nc21	14	-2	-5	-24	+	-46
COc1ccc(N2C(=O)/C(=C/c3ccc([N+](=O)[O-])cc3)N=C2C)cc1	9	-7	-17	-32	-6	-23
CCC(=O)Nc1ccc(C(=O)N/N=C/c2ccc([N+](=O)[O-])cc2)cc1	51*	.	-3	-22	-2	-29
CSC1=N/C(=C/c2cccnc2)C(=O)N1Cc1ccccc1	32*	-1	13	-19	9	-2
CCn1c(N)c(C(=O)N2CCOCC2)sc1=S	31*	0	-9	0	4	1
COc1ccc(-c2ccc3oc(-c4ccc(OC)cc4)c(C#CCO)c3c2)cc1	31*	-1	-1	16	16	6
CCOC(=O)c1nn(-c2ccccc2)c(C(=O)OCC)c1N	19	17	4	-1	+	4
C(=Nn1cnnc1)c1ccc(-c2ccccc2)cc1	.	6	.	.	.	.
ClC(Cl)(Cl)c1nc(NN=Cc2ccncc2)c2ccccc2n1	.	8	.	.	.	.
CC(=O)c1sc(NN=C2CC3CC2C(C)C3(C)C)nc1C (stereo unspecified)	.	-8	.	.	.	.
Cc1ccc2nc(NN=Cc3ccccc3F)nc(-c3ccccc3)c2c1	.	-3	.	.	.	.
COc1cc2ccc(=O)oc2c(O[C@@H]2O[C@H](CO)[C@@H](O)[C@H](O)[C@H]2O)c1O	1	-12	1	-23	185*	-7
COc1cc(/C=N/NC(=O)c2nc3ccccn3c2C)cc(OC)c1O	20	.	0	-8	-2	5
COc1ccc(-c2c(C#Cc3ccsc3)c3cc(-c4ccc5[nH]ccc5c4)ccc3n2C)cc1	47*	19	2	-16	18	9
CN(C)CCOc1ccc2c(c1)C(=O)C(=Cc1ncc([N+](=O)[O-])n1C)C2	32*	.	-9	.	3	5
Cc1oc(C=NNC(=O)CN(c2ccccc2Cl)S(C)(=O)=O)cc1Br	.	9	.	.	.	.
CCCCn1c(C)nc2c(=O)n(C)c(=O)[nH]c21	7	-6	3	-27	2	2
CN(C)c1ccc(/C=N/n2c(-c3ccccc3Br)n[nH]c2=S)cc1	54*	.	-7	-6	0	-5
CCOc1ccccc1C=NNC(=O)c1cc(C(C)C)[nH]n1	.	13	.	.	.	.
CC(C)c1c(C(=O)N/N=C/C=C/c2ccccc2)nnn1-c1nonc1N	39*	.	-7	-21	-1	4
O=c1oc2ccc(Cl)cc2nc1/C=C(\O)c1ccco1	37*	-2	2	-17	-2	-8
CCCCn1nc2cc(C(=O)NCc3ccc(OC(F)(F)F)cc3)ccc2c1OC	5	17	-3	-2	29*	2
CCCc1nc2ccccc2c(=O)n1/N=C/c1ccc(O)cc1O	31*	.	4	-19	0	-2
C#CCOCCOCCOCCNc1nc(N2CCOCC2)nc(N2CCN(C(=O)C(Cc3cc4ccccc4[nH]3)n3cc(C(N)Cc4ccc(O)cc4)nn3)CC2)n1 (stereo unspecified)	.	3	.	.	.	.
COc1ccc(OC)c(C=NNC(=O)c2ccc(Cn3cc([N+](=O)[O-])cn3)o2)c1	.	0	.	.	.	.
COc1ccc(C(C)=NN=C(N)N)c(O)c1	.	1	.	.	.	.
CCCCn1c(C)cc(C)c(S(=O)(=O)c2ccccc2C)c1=O	7	.	59*	0	2	-8
COc1ccc(C2=Nn3c(nnc3-c3ccccn3)SC2)cc1OC	35*	7	0	17	0	-8
